Results: PubChem BioAssay (NCATS)
Several values for one entry are separate records, joined by “and”; a condition that tells them apart may be missing. Equal entries are not always repeated. Inconclusive results are not listed. Unmarked numbers belong to inactive results. Activity calls are given as the source filed them.

tested on: not listed separately; assay: qHTS assay for small molecule activators of the nuclear factor-kappa B (NF-kB) signaling pathway (AID 651749; active means well fitted activation curve with a large enough effect in the signal ratio; the % refers to the signal ratio; further: % of control where 0% means no effect); details: NF-kB-bla ME-180 cells, beta-lactamase FRET ratio, 16 h; hits give high values
Procedure, shortened: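 Activation measured after 16 hr compound treatment at 37C, 5% CO2, of 2,000 ME-180 cells/well stably expressing an NF-kB response element–driven beta-lactamase reporter, via FRET-disruption fluorescence.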

Compound | activation
O=C(O)CC(O)(CC(=O)O)C(=O)O | -0.675% and 0.892% and -1.06%
CCCCCCCCCC(=O)O | -1.38% and -1.03%
CN(C)Cc1ccccc1 | 0.946%
C=Cc1ccccc1 | -0.47% and -1.21%
CCCCCCCC/C=C\CCCCCCCC(=O)OC[C@@H](O)[C@H]1OC[C@H](O)[C@H]1O | 0.379%

biological target: Tumor necrosis factor (Homo sapiens) (UniProt P01375); assay: qHTS assay to identify small molecules that stimulate Tumor Necrosis Factor-alpha (TNF-alpha) secretion (AID 651757; active means well fitted curve in the direction sought with a large enough effect in the signal ratio; the % refers to the signal ratio; further: 0% is about no effect); details: Human cells, HTRF 665/615 ratio; series mostly up to 92.2 µM
Sequence (P01375 whole entry, looked up): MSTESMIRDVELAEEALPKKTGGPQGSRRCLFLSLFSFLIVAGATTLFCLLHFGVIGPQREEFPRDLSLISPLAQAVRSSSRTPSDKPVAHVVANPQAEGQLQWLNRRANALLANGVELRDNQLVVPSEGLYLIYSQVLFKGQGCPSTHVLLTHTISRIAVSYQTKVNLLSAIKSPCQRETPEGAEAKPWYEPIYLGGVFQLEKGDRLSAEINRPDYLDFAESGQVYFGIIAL
Procedure, shortened: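 Secreted TNF-alpha quantified by TR-FRET sandwich of two labeled anti-TNF-alpha antibodies, incubated 3 hr at room temperature. Preceded by 17 hr, 37 C compound treatment of THP-1 cells at 3000 cells/well.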

Compound | outcome
O=C(O)CC(O)(CC(=O)O)C(=O)O | inactive
CCCCCCCCCC(=O)O | inactive
CN(C)Cc1ccccc1 | inactive
C=Cc1ccccc1 | inactive
COC(C)=O | inactive

tested on: not listed separately; assay: qHTS assay to identify small molecules that stimulate interleukin-8 (IL-8) secretion (AID 651758; active means well fitted activation curve with a large enough effect in the signal ratio; the % refers to the signal ratio; further: 0% is about no effect); details: HTRF ratio (665/615); series mostly up to 92.2 µM
Procedure, shortened: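 Secreted IL-8 measured homogeneously by TR-FRET (two labelled anti-IL-8 antibodies, 1-3 h at room temperature) after a 16 h, 37 C compound treatment of THP-1 cells at 2000 cells/well.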

Compound | outcome
O=C(O)CC(O)(CC(=O)O)C(=O)O | inactive
C=Cc1ccccc1 | inactive
COC(C)=O | inactive
